Hit rate of the full screen: of about 1,400 compounds, about 980 (70%) were called active. Inconclusive results (about 16%) are left out. The set was probably picked from earlier hits. The list is a sample of the results. A number with no mark means an inactive call. The call rests on the fitted dose curve.
On the % scale 0 is the no-effect control and ±100 the full control effect; potency means the concentration at half of the fitted maximal effect.

The nature of this test: Natriuretic polypeptide receptor (hNpr1) antagonism - Counterscreen GloSensor control cell line. Further: nearly all actives have a fitted effect of over 70% in size. To be noted: HEK293 GloSensor cGMP, SNP-stimulated, luminescence; series mostly up to 57.6 µM; activity change, negative = inhibition: at the top concentration. As to the method:
cGMP production was measured using a circular permutated firefly luciferase (FLuc) enzyme functionally linked to the cGMP binding domain of human phosphodiesterase 5 (GloSensor technology pGS-40F, (Fan, F. et al. 2008). The cGMP-sensor was expressed in human embryonic kidney 293 (HEK-293) cells and FLuc activity was measured after stimulation with the NO-donor sodium nitroprusside (SNP). SNP activates the endogenously expressed soluble guanylyl cyclase (GC) producing cGMP which then binds to the GloSensor resulting in FLuc activation, the enzymatic activity of which can be measured as bioluminescence with addition of luciferin substrate. F. Fan, B. F. Binkowski, B. L. Butler, P. F. Stecha, M. K. Lewis, K. V. Wood, Novel genetically encoded biosensors using firefly luciferase. ACS Chem Biol 3, 346-351 (2008).
PROTOCOL TABLE (as described by Inglese J, Shamu CE and Guy RK. 2007) SEQUENCE No. (e.g., 1, 2, 3, etc.); PARAMETER (e.g., Cells, Incubation, Reagent, etc.); VALUE and DESCRIPTION. 1. Cells. Seed 1500 HEK293 cGMP-sensor cells per well in 4uL into Greiner 1536-well white/solid bottom high base, TC plates. 2. Incubation. Incubate plated cells at 37C in 5% CO2, 95% RH overnight. 3. Reagent. Add 1uL per well GloSensor reagent from Promega (2% final concentration) or CO2 independent media vehicle control to respective columns of Greiner 1536-well plates. 4. Incubation. Incubate plated cells at room temperature for 2 h, protect from light. 5. Compounds. Library compounds and DMSO vehicle control added at 23nL per well, transferred by Pin Tool. 6. Incubation. Incubate plated cells for 30 min. at room temperature, protect from light. 7. Detector. GloSensor baseline pre-read luminescence measured using CCD-based camera (Viewlux). 8. Compound. Add 1uL of sodium nitroprusside (SNP) to 50 uM final concentration to stimulate soluble guanylyl cyclase (GC) or CO2 independent media as vehicle control. 9. Incubation. Incubate treated cells at room temperature for 20 min., protect from light. 10. Detector. GloSensor post-SNP luminescence measured using CCD-based camera (Viewlux). NOTES (numbers refer to Sequence numbers above; values are from representative experiments) 1. HEK293 cells expressing GIP/pGS-40F were grown to 85-95% confluence (48-72 h) in T175 culture flasks (CO2 independent media supplemented with 10% FBS, 1% Pen/Strep antibiotics, and 1 ug/mL puromycin). Trypsinize and harvest cells from T175 culture flasks and filter through 40 um cell strainer. Cells counted with Invitrogen Countess (30,000,000 - 50,000,000 cells/flask). Cells diluted to a final concentration of 375 cells/uL in CO2 independent media and a Millipore multidrop used to dispense 1500 cells per well (4uL/well) into 13 1536-well Greiner White/Solid bottom, high base tissue-culture treated (TC) plates and one Aurora 1536-well Black/Clear bottom, low base, TC plate (for visual inspection of cell health throughout the duration of the assay). 2. Cells incubated for 24 h. at 37C in 95% RH incubator with metal lid having gas-exchange holes. 3. Prepare GloSensor Reagent (Promega): Reconstitute GloSensor luciferase substrate by adding 8.2mL Hepes buffer to 250mg substrate, mix well, protect from light and stored at -80C. Prepare a fresh 12% GloSensor solution in CO2 independent supplemented plating media (see above). Mix well and store at ambient temperature, protected from light. 1uL 12% GloSensor Luciferase Reagent added (2% final concentration) to respective columns of 13 x 1536-well Greiner plate with BioRaptr, 1uL CO2 independent plating media added to respective columns as vehicle control with BioRaptr. 4. Cells incubated for 2 h. at ambient temperature, protected from light with metal lid having gas-exchange holes. 5. 23nL of library compounds or DMSO vehicle control transferred to 13 Greiner white/solid bottom high base, TC plates in 11 interplate 1:3 titrations (see Yasgar, A. et al. 2008) with Pintool. 6. […]
For the molecule `COc1ccc(C(=O)N2CCC(n3cc(-c4nc(C(C)C)no4)nn3)CC2)cc1F`, the “activity change, negative = inhibition” value is 5.01%.
For the molecule `COc1ccccc1Nc1cnc2ccc(N(C)Cc3cccnc3)nn12`, the Potency is 35.3 µM (active).
With `O=C(c1cc(F)ccc1Cl)N1CCN(c2cc(-c3ccc(F)cc3)[nH]n2)CC1`, the Potency was 24.3 µM (active).
With `Cc1nc(-c2ccncc2)ncc1C(C)Nc1ncnc(C)c1C` (stereo unspecified), the Potency is 19.3 µM (active).
Consider `Cc1ccc(C(=O)N2CCN(c3cc(-c4ccc(Cl)cc4)[nH]n3)CC2)c(C)c1`, for which the Potency is 6.11 µM (active).
Still for that read-out and setting: then `CC1(C(=O)NCc2ccc3c(c2)OCO3)CCc2cnc(NCc3ccccc3)nc21` (stereo unspecified), with 44.4 µM (active); and `CC(C)(C)c1csc(NC(=O)c2ccc3c(c2)OCCN(C2CCC2)C3)n1`, with 25 µM (active).
Still for that read-out and setting: next, `COc1ccc(-c2noc(CC3CCN(C(=O)Cc4ccccc4)CC3)n2)cc1`: 27.3 µM (active); `COc1ccc(C2Cn3nnc(C(=O)N4CCN(C(=O)c5cccc(Cl)c5)CC4)c3CO2)cc1` (stereo unspecified): 12.2 µM (active).
Turning to `COc1ccc(-c2noc(CC3CCN(C(=O)CC4CCCCC4)CC3)n2)cc1`, the Potency is 8.62 µM (active).
The same measure, in the same setting: next, `COc1cccc(CNC(=O)Cn2c(N(C)Cc3ccccc3)nc(C)cc2=O)c1OC`: 24.3 µM (active); `Cc1c[nH]c(CN2CCCC(CCc3ccc(F)cc3F)C2)c(C)c1=O` (stereo unspecified): 2.43 µM (active); `COc1ccc(-c2noc(CC3CCN(C(=O)Cc4ccc(C)cc4)CC3)n2)cc1`: 30.6 µM (active).
Take `O=C(c1ccccc1)N1CCNc2cnc(Nc3cccc(C(F)(F)F)c3)nc2C1`: the Potency was 22.2 µM (active).
With `CC1=NS(=O)(=O)N(C)C=C1C(=O)OCc1nc(-c2ccc(C)cc2)no1`, the Potency was 8.62 µM (active).
Same read-out and setting: then `Cc1nn2c(c1-c1ccccc1-c1ccccc1)N(CC1CC1)CCC2`, with 2.8 µM (active); and `COc1ccc(CCNC(=O)c2noc(-c3ccc(C)cc3)n2)cc1OC`, with 21.7 µM (active); and `O=[S+]1([O-])NCC2(CCCN(Cc3ccc(C(F)(F)F)cc3)C2)Oc2ncccc21` (stereo unspecified), with 15.3 µM (active).
Still for that read-out and setting: then `CC(C)c1nncn1C1CCN(S(=O)(=O)c2cccc(Br)c2)CC1`, with 24.3 µM (active); and `COc1ccc(CC(=O)N2CCC(Cc3nc(-c4ccccc4)no3)CC2)cc1OC`, with 13.7 µM (active).
With `CN1CCN(C(=O)C(C)(C)Oc2nn(Cc3cccc(Cl)c3)c3ccccc23)CC1`, the “activity change, negative = inhibition” value was 1.63% [at 86.2 µM].
`O=C(Cc1c[nH]c2ncc(-c3ccccc3F)cc12)N1CCOCC1`: the Potency is 28 µM (active).
As for `Cc1ccc2c(c1)nc1n2[C@@H](CNS(=O)(=O)c2ccccc2)COC1`, the Potency is 35.3 µM (active).
Regarding `O=C(NCc1nnc2cc(-c3nc(C4CC4)no3)ccn12)c1ccc(F)cc1Cl`, the Potency was 12.2 µM (active).
The same measure, in the same setting: next, `CCc1ccc(C(=O)N2CCN(c3cc(-c4ccc(F)cc4)[nH]n3)CC2)cc1`: 21.7 µM (active).
With `COc1ccc(OCC2(C)COc3ccc(C(=O)Nc4cccnc4)cc3N2)cc1` (stereo unspecified), the Potency is 49.8 µM (active).
Turning to `CCN(CCCNC(=O)c1nnn2cc(-c3ccccc3)[nH]c(=O)c12)c1ccccc1`, the “activity change, negative = inhibition” value is -5.02%.
In the case of `CN(Cc1csc(-c2ccccc2)n1)c1cc(C2CC(O)C2)nc(N)n1` (stereo unspecified), the Potency is 1.93 µM (active).
Regarding `COc1ccc(-c2noc(CC3CCN(C(=O)Cc4ccc(OC)c(OC)c4)CC3)n2)cc1`, the Potency was 3.85 µM (active).
Consider `Cc1noc(C)c1-c1cc(-c2ccccc2Oc2ccccc2)cn2cncc12`, for which the “activity change, negative = inhibition” value is -24.7% [at 86.2 µM].
Regarding `Cc1cccc(C(=O)N2CCC3(CC2)CC(N(Cc2ccc(F)cc2)C2CC2)CCO3)c1` (stereo unspecified), the “activity change, negative = inhibition” value was -29.5%.
As to `COc1cccc(C2Cn3nnc(-c4nc(-c5ccccc5)no4)c3CO2)c1` (stereo unspecified), the “activity change, negative = inhibition” value was -12.6%.
Turning to `OC1(Cc2cc(-c3ccccc3)no2)CCN(c2ncncn2)CC1`, the Potency is 6.85 µM (active).
Take `CC1(CCCCc2ccccc2)COc2ccc(C(=O)N3CC[S+](=O)([O-])CC3)cc2N1` (stereo unspecified): the “activity change, negative = inhibition” value was -28.2%.
Consider `O=C(c1ccc(F)cc1F)N1CCN(c2cc(-c3ccc(Cl)cc3)[nH]n2)CC1`, for which the Potency is 17.2 µM (active).
Turning to `COc1ccc(C(CC(=O)N(C)Cc2cc(C3CC3)n[nH]2)c2ccccc2)cc1` (stereo unspecified), the “activity change, negative = inhibition” value is 4.58%.
In the case of `O=C(NCC1CC1)c1nc2c(o1)CCN(Cc1cccc(F)c1F)CC2`, the Potency is 22.2 µM (active).
`Cc1nn2c(c1-c1ccnn1C(C)C)N(CC1CCOCC1)CCC2`: the “activity change, negative = inhibition” value is -21.4% [at 86.2 µM].
`O=C(c1ccccn1)N1CC(Oc2ccc(-c3noc(C4CC4)n3)cc2)C1`: the Potency was 13.7 µM (active).
The same measure, in the same setting: next, `CC(C)c1cc(C(=O)N2CCC(n3cc(-c4ccccn4)nn3)CC2)n(C)n1`: 15.3 µM (active).
For `COc1cccc(NC(=O)Cn2c(N(C)Cc3ccccc3)nc(C)cc2=O)c1`, the Potency is 10.9 µM (active).
On the same count and under the same terms, then `Cc1noc(C)c1-c1cnc2[nH]cc(CC(=O)N3CCOCC3)c2c1`, with 22.2 µM (active).
With `Fc1ccc(CNC[C@H]2Cn3c(-c4ccc5c(c4)OCCO5)cnc3CO2)cc1`, the “activity change, negative = inhibition” value is -28.3% [at 86.2 µM].
With `N#Cc1cccc(CN2CCC(C3=NC(O)c4cc(F)ccc4N3)CC2)c1` (stereo unspecified), the Potency was 19.3 µM (active).
Same read-out and setting: next, `O=c1[nH]c(C2CCCN(Cc3ccccn3)C2)nn1-c1ccc(Cl)cc1` (stereo unspecified): 9.68 µM (active).
Take `O=C1NCN(Cc2ccc(Cl)cc2)C12CCN(Cc1ccccc1)CC2`: the Potency is 13.7 µM (active).
Consider `O=C1Nc2ccccc2CN(Cc2ccccc2)C12CCNCC2`, for which the “activity change, negative = inhibition” value was -14.8%.
Same read-out and setting: then `CN(C)CCNC(=O)C(C)(C)Oc1nn(Cc2cccc(Cl)c2)c2ccccc12`, with -2.48% [at 86.2 µM].
In the case of `COc1cccc(C2C(C(=O)Nc3ccccc3)=C(C)N=C3SC=C(CC(=O)NCC(C)C)N32)c1` (stereo unspecified), the “activity change, negative = inhibition” value is -23.8%.
For the molecule `O=C(c1ccccc1)N1CCC(C(=O)N2CCC(Cc3nc(-c4ccc(F)cc4)no3)CC2)CC1`, the Potency was 13.7 µM (active).
With `Cc1cccc(CN2CCc3nc(C(=O)Nc4ccc(Cl)cc4)oc3CC2)c1`, the Potency is 8.86 µM (active).
On to `O=C(c1ccc(F)cc1Cl)N1CCC(n2cc(-c3nc(-c4ccccc4)no3)nn2)C1` (stereo unspecified), for which the Potency is 4.32 µM (active).
Take `COc1ccc(CN2C(=O)CO[C@H]3CN(Cc4ccc5c(c4)OCO5)C[C@H]32)cc1`: the Potency was 28 µM (active).
Same read-out and setting: next, `C1CCC(COCCc2noc(C3CNC3)n2)C1`: 21.7 µM (active).
Same read-out and setting: next, `Cc1ccc(OCc2nc(C3CCN(C(=O)CCc4nc5ccc(Cl)cc5[nH]4)CC3)no2)cc1`: 24.3 µM (active); `O=C(c1ccc2cc[nH]c2c1)N1CCC2(CC1)N=C(c1ccc(Cl)cc1)NO2`: 15.3 µM (active).
Regarding `O=C1c2cnc(-c3ccc(Cl)cc3)nc2OCCN1Cc1ccccc1`, the Potency was 35.3 µM (active).
On the same count and under the same terms, then `O=C(c1ccc(Cl)cc1)N1CCCC(n2cc(-c3nc(-c4ccccc4)no3)nn2)C1` (stereo unspecified), with 13.7 µM (active); and `Cc1cc(N2CCCC(Cn3cc(Cc4ccccc4)nn3)C2)nc(N)n1` (stereo unspecified), with 4.85 µM (active).
For the molecule `COc1cccc(-c2noc(CC3CCN(C(=O)c4ccc(F)cc4)CC3)n2)c1`, the Potency is 4.85 µM (active).
Still for that read-out and setting: next, `COc1ccc(C2Cn3nnc(C(=O)N4CCN(C(=O)c5ccc(C)cc5C)CC4)c3CO2)cc1` (stereo unspecified): 21.7 µM (active).

The values above are taken from PubChem BioAssay AID1347051 (National Center for Advancing Translational Sciences (NCATS), 2019).
